The list is not random: actives were taken first. Their share in the collection is about 3.3%.
Sm TGR block = blocks Schistosoma mansoni thioredoxin glutathione reductase; Q962Y6; purified TGR, DTNB reduction, TNB absorbance 405 nm; Potency, µM (highest dose often 114 µM), usual class: inhibitors; hit rate 3% among 360,000; also: nearly all actives have a fitted effect of over 60% in size
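Kinetic colorimetric format: TGR-catalysed, NADPH-driven DTNB reduction monitored via TNB absorbance. Enzyme dispensed at 20 nM; compound exposure 15 min at room temperature before reaction start.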
RE007 growth inh = less growth of the S. pombe RE007 Vpr strain; S. pombe RE007 Vpr strain, BacTiter-Glo ATP luminescence, 24 h; Potency, µM (highest dose often 92.2 µM), actives largely listed as inhibitors; hit rate 0.21% among 360,000; AID 651644; active = well fitted falling curve with a large enough effect; inconclusive = small, poorly fitted or top-dose-only effect; inactive = no such curve, though single readings can be large or run the other way; also: nearly all actives have a fitted effect of over 50% in size
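Fission yeast strain RE007, carrying one chromosomally integrated HIV-1 vpr copy, was seeded at OD 0.01 in PMG+AL medium with 23 nL pinned compound. After 24 h at 30 °C and 99% humidity, viability was read by BacTiter-Glo luminescence.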
AmpC inh detg = inhibitors of E. coli AmpC beta-lactamase with detergent; P00811; AmpC hydrolysis of nitrocefin, absorbance 480 nm, 0.01% Triton; Potency, µM (doses to about 114 µM), usual class: inhibitors; hit rate 0.041% among 370,000; AID 485294; also: nearly all actives have a fitted effect of over 25% in size
Target sequence (P00811 whole entry, looked up): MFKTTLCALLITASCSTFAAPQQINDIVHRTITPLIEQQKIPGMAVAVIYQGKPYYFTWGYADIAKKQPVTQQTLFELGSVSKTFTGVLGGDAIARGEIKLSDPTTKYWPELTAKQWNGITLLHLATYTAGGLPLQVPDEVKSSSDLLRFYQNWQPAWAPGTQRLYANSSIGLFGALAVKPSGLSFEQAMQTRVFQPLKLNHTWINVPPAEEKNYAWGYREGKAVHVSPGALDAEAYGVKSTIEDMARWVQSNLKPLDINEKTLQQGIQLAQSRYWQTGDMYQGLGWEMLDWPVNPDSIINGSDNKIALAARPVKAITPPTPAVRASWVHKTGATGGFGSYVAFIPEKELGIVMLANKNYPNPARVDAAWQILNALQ
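20 mM phosphate pH 7.0 + 0.01% (detergent screen) or 0.0001% Triton X-100; 5.3 nM AmpC reagent; cpd preinc 15 min RT; nitrocefin (800 uM stock) to start; A480 q20 s × 4 min; Activity was normalised to no-enzyme and no-compound control wells.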
SARS PLpro yeast = inhibitors of SARS-CoV papain-like protease in yeast; hit rate 0.19% among 330,000; S. cerevisiae expressing SARS-CoV PLpro, growth rescue; Potency, µM (highest dose often 32.9 µM), actives largely listed as activators; calls by dose curve; also: nearly all actives have a fitted effect of over 55% in size
TbPYK inhibitor = T. brucei pyruvate kinase inhibition. Potency, µM (titrated, usually from 76.8 µM), actives largely listed as inhibitors. Q57TT1. TbPYK enzyme, Kinase-Glo Plus ATP luminescence, 45 min. hit rate 0.12% among 410,000. AID 624173; also: nearly all actives have a fitted effect of over 50% in size
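Enzyme and substrate buffer are dispensed first and compound is pin-transferred. ADP at 130 uM final then starts the reaction, which runs 45 min at room temperature. Detection reagent is added for 10 min before luminescence is imaged.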
AmpC inh no detg = inhibitors of E. coli AmpC beta-lactamase without detergent | AmpC nitrocefin hydrolysis, absorbance 480 nm, 0.0001% Triton | hit rate 0.52% among 330,000 | P00811 | Potency, µM (highest dose often 57.1 µM), actives largely listed as inhibitors; also: nearly all actives have a fitted effect of over 20% in size
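AmpC (5.3 nM in the dispensed reagent) in 20 mM phosphate pH 7.0 with 0.01% (detergent screen) or 0.0001% Triton X-100 was preincubated with compounds for 15 min at room temperature. Nitrocefin was then added from an 800 uM solution, and hydrolysis was followed at 480 nm.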
Each line names hits and unclear results; the compound was inactive in the other large screens. Unless noted, calls follow the shape of the dose curve; as a rule, active = well fitted curve in the direction sought with a large enough effect; inconclusive = small, poorly fitted or top-dose-only effect, or another doubt; inactive = no such curve, though single readings can be large; an effect the other way counts as inactive or inconclusive.

CCNc1c2c3c(cccc3n(C)c1=O)C(=O)c1ccccc1-2	none
Cc1ccc(-c2nc(CS(=O)(=O)CC(=O)N3CCOCC3)c(C)o2)cc1	none
CCN(CC)C(=O)C1CCCN(C/C=C/c2ccccc2)C1 (stereo not drawn)	AmpC inh no detg 0.282µM
Cc1ccc(C)c(N(C(=O)Cn2nnc3ccccc32)C(C(=O)NCc2ccco2)c2ccncc2)c1 (stereo not drawn)	none
C[N+]1(CCF)[C@@H]2CC[C@@H]1CC(OC(=O)C(O)(c1ccccc1)c1ccccc1)C2 (stereo partly drawn)	none (no result: Sm TGR block, RE007 growth inh, AmpC inh detg, SARS PLpro yeast, AmpC inh no detg)
O=c1ccc2ccccc2c2ccccc12	RE007 growth inh inconclusive (no result: Sm TGR block, AmpC inh detg, SARS PLpro yeast, AmpC inh no detg)
CCOC(=O)c1ccc(N2C(=O)CC(N3CCC(C(N)=O)(N4CCCCC4)CC3)C2=O)cc1 (stereo not drawn)	Sm TGR block 28µM
Cc1oc(-c2ccccc2F)nc1CS(=O)(=O)CC(=O)N1CCOCC1	Sm TGR block 45µM, AmpC inh detg inconclusive, AmpC inh no detg inconclusive
Fc1ccc(C2CC(c3ccc(F)cc3)n3ncnc3N2)cc1 (stereo not drawn)	AmpC inh detg inconclusive
O=Nc1c(O)c2ccccc2c2ccccc12	RE007 growth inh 45µM (no result: Sm TGR block, AmpC inh detg, SARS PLpro yeast, AmpC inh no detg)
Cc1oc(-c2ccccc2F)nc1CS(=O)(=O)CC(=O)N1CCN(Cc2ccccc2)CC1	Sm TGR block 13µM
Cc1ccc(N=Nc2ccc(O)cc2)c(Br)c1	RE007 growth inh inconclusive, AmpC inh no detg inconclusive
Cc1ccc(CCNC(=O)c2ccc(Cn3c(=O)c4cccn4c4cccnc43)cc2)cc1	AmpC inh detg inconclusive (no result: RE007 growth inh, SARS PLpro yeast, AmpC inh no detg)
CCn1c(C)nc2cc(-c3nc4n(n3)Cc3ccccc3-4)ccc21	RE007 growth inh 5.62µM, TbPYK inhibitor inconclusive
Cc1cc(Cl)n2c(nc3ccccc32)c1C#N	Sm TGR block 3.16µM, RE007 growth inh inconclusive
CCOc1ccc(C2C(C(=O)Nc3ccc(C)cc3C)=C(C)Nc3c(C(=O)Nc4ccc(C)cc4)cnn32)cc1OC (stereo not drawn)	none (no result: RE007 growth inh, SARS PLpro yeast, AmpC inh no detg)
O=C(c1ccco1)N1CCN(C(c2ccccc2Cl)c2nnnn2Cc2ccco2)CC1 (stereo not drawn)	Sm TGR block inconclusive
O=C(NCc1ccco1)C(c1ccc(F)cc1)N(Cc1cccnc1)C(=O)Cn1nnc2ccccc21 (stereo not drawn)	Sm TGR block inconclusive, AmpC inh detg inconclusive
COC(=O)c1ccc(-c2csc(NC(=O)c3ccc(S(=O)(=O)N4CCc5ccccc5C4)cc3)n2)cc1	none
CC(=NNc1nc2ccccc2s1)c1ncccn1	RE007 growth inh inconclusive (no result: Sm TGR block, AmpC inh detg, SARS PLpro yeast, AmpC inh no detg)
O=c1c2ccccc2nc2n1CC/C2=C/N1CCN(c2cccc(C(F)(F)F)c2)CC1	Sm TGR block 32µM
CCN(CC)C(=O)C1CCCN(C/C(C)=C/c2ccccc2)C1 (stereo not drawn)	none
O=C(/C=C/c1ccc(F)cc1)NC(=S)NNC(=O)[C@H]1C[C@@H]1c1ccccc1	AmpC inh no detg 10µM
NC[C@@H]1O[C@@H](O[C@H]2[C@@H](O)[C@H](O[C@@H]3[C@@H](O)[C@@H](N)C[C@H](N)[C@H]3O[C@H]3O[C@H](CN)[C@@H](O)[C@@H](O)[C@H]3N)O[C@H]2CO)[C@H](N)[C@@H](O)[C@@H]1O	none (no result: Sm TGR block, RE007 growth inh, AmpC inh detg, SARS PLpro yeast, AmpC inh no detg)
COc1ccccc1CN(CC(=O)NCc1ccco1)C(=O)CNS(=O)(=O)c1ccccc1	Sm TGR block 50µM
O=C1CC(N2CCOCC2)C(=O)N1c1ccc2c(c1)OCO2 (stereo not drawn)	Sm TGR block 50µM
CC(Sc1nc(=O)cc(N)n1CCc1ccccc1)C(=O)Nc1ccc(Cl)cc1 (stereo not drawn)	none (no result: RE007 growth inh, SARS PLpro yeast, AmpC inh no detg)
OCC1(Cc2ccccc2)CCCN(Cc2ccc(-c3ccco3)cc2)C1 (stereo not drawn)	Sm TGR block 35µM
COCCn1c(C)cc(C(=O)COC(=O)c2ccc([N+](=O)[O-])o2)c1C	Sm TGR block 35µM
CCOc1ccc(-c2nn(CC(=O)NC3CCCC3)c3c2cnc2ccc(C)cc23)cc1	none (no result: RE007 growth inh, SARS PLpro yeast, AmpC inh no detg)
CC(CNC(=O)c1csc2c1CCCCC2)c1ccccc1 (stereo not drawn)	none (no result: RE007 growth inh, SARS PLpro yeast, AmpC inh no detg)
Cn1c(O)c(C(c2ccccn2)c2c(O)n(C)c(=S)n(C)c2=O)c(=O)n(C)c1=S	Sm TGR block 22.4µM, AmpC inh detg inconclusive
CCC(C)n1c(O)c(C(c2ccccn2)c2c(O)n(C(C)CC)c(=S)[nH]c2=O)c(=O)[nH]c1=S (stereo not drawn)	Sm TGR block inconclusive
CCN(CC)c1nc2c(S(=O)(=O)c3ccc(C)cc3)nnn2c2ccsc12	none (no result: RE007 growth inh, SARS PLpro yeast, AmpC inh no detg)
CCCCSc1nnc2c(n1)OC(c1ccc(C)s1)Nc1ccccc1-2 (stereo not drawn)	none (no result: RE007 growth inh, SARS PLpro yeast, AmpC inh no detg)
Cc1cc(N2CCN(c3ccccn3)CC2)n2c(nc3ccccc32)c1C#N	AmpC inh detg inconclusive
Cc1oc(-c2ccccc2F)nc1CS(=O)(=O)CC(=O)NCc1ccco1	Sm TGR block 22µM
CO[C@H]1C[C@@H]2CC[C@@H](C)[C@@](O)(O2)C(=O)C(=O)N2CCCC[C@H]2C(=O)O[C@H]([C@H](C)C[C@@H]2CC[C@@H](O)[C@H](OC)C2)CC(=O)[C@H](C)/C=C(\C)[C@@H](O)[C@@H](OC)C(=O)[C@H](C)C[C@H](C)/C=C/C=C/C=C/1C	none (no result: Sm TGR block, RE007 growth inh, AmpC inh detg, SARS PLpro yeast, AmpC inh no detg)
Nc1c(-c2nc(-c3cccs3)no2)nnn1-c1cccc(Cl)c1	none (no result: RE007 growth inh, SARS PLpro yeast, AmpC inh no detg)
Cc1ccc(C(=O)c2no[n+]([O-])c2C(=O)c2ccc(C)cc2)cc1	RE007 growth inh 32µM, AmpC inh detg inconclusive
COc1ccc(NS(=O)(=O)c2cc3[nH]c(=O)c(=O)[nH]c3cc2C)cc1Cl	none (no result: RE007 growth inh, SARS PLpro yeast, AmpC inh no detg)
CCOc1ccc(C(=O)Nc2cc(C)ccn2)cc1	RE007 growth inh 40µM, TbPYK inhibitor inconclusive
CC(C)C(=O)NC(NC(=S)Nc1cccc2cccnc12)C(Cl)(Cl)Cl (stereo not drawn)	AmpC inh no detg 10µM
Cc1c(Nc2c3c(c(C#N)c4nc5ccccc5n24)CCC3)c(=O)n(-c2ccccc2)n1C	Sm TGR block 31.6µM (no result: RE007 growth inh, TbPYK inhibitor)
COc1ccc(NS(=O)(=O)c2ccc3nc(COc4cccc5ccccc45)[nH]c3c2)cc1	AmpC inh no detg 4µM
O=C1C(Cl)=C(NCCN2CCCCC2)C(=O)c2ccccc21	Sm TGR block 22.4µM
COc1ccc(-c2csc(NC(=O)c3ccc(S(=O)(=O)N4CCc5ccccc5C4)cc3)n2)cc1	AmpC inh detg inconclusive, AmpC inh no detg 8.9µM
CCOc1cccc(N2C(=O)CC(N3CCN(c4nc5ccccc5s4)CC3)C2=O)c1 (stereo not drawn)	Sm TGR block inconclusive
COc1ccc(-c2nc3ccccc3n3c(-c4ccc(OC)cc4)c4c(=O)n(C)c(=O)n(C)c4c23)cc1	none (no result: RE007 growth inh, SARS PLpro yeast, AmpC inh no detg)
